From PubChem BioAssay
ST2 inh = IL1RL1 inhibition; Q01638; AlphaLISA ST2-Fc/biotin-IL-33 interaction, 1 h; inhibition, % for hits at 17 µM; hit rate 2.3% among 78,000; AID 1259354; in the data active = inhibition above about 30%
Starred values were filed as active, the others as inactive; i = inactive. Only a selection was taken, and hits are over-represented in it overall.

SMILES	ST2 inh
Cc1ccc(N=Cc2ccc(N(C)C)c([N+](=O)[O-])c2)cc1	i
Cc1sc2c(c1C)c(=O)n(CCc1ccccc1)c(=O)n2Cc1cccnc1	i
CC(C)c1ccc(N(C(=O)Cc2ccccc2)C2C=CS(=O)(=O)C2)cc1 (centres undefined)	i
C=CCOc1ccc(/C=C2\SC(=O)N(CC(=O)N3CCOCC3)C2=O)cc1OC	40%*
COc1c(O)cc2occ(-c3ccc(O)cc3)c(=O)c2c1O	i
COc1ccc(C(=O)N2CCC(C(=O)NCc3ccccc3Cl)CC2)cc1	i
O=C(CCC(=O)NC1CCCCCC1)NC1CCCCCC1	i
COc1ccc(CN(C)Cc2ccccc2)cc1	i
O=C1NC2=C(C(=O)c3ccccc32)C(c2ccccc2)N1 (centres undefined)	i
COc1cccc2cc(-c3nc4ccc(Cl)cc4c(=O)[nH]3)c(=O)oc12	i
COc1ccc2cc3cc(C(=O)NCCCN4CCN(C)CC4)oc3nc2c1	i
COc1ccc(N2CCN(CCCNC(=O)c3cccn3-c3nnc(N4CCCCC4)s3)CC2)cc1	31%*
CCc1ccc(CN(C)C(=O)c2nc3nc(C)cc(C)n3n2)nc1	i
c1ccc(CNc2nc(-c3ccccn3)cs2)cc1	36%*
CCOc1cc(C=C2C(=O)OC(C)(C(C)(C)C)OC2=O)ccc1OC (centres undefined)	i
CN(CC1CCN(CCc2ccc(Cl)cc2)CC1)C(=O)Cn1c(=O)oc2ccccc21	i
Cc1ccc(NS(=O)(=O)c2ccc([N+](=O)[O-])cc2)cc1	i
COc1ccc(C(=O)Nc2cc(Cl)ccc2Cl)cc1[N+](=O)[O-]	i
Cc1cc(C)n(CCC(=O)N2CCC3(CCN(C)CC3)C2)c(=O)n1	i
O=C(C#Cc1ccc([N+](=O)[O-])cc1)c1ccccc1	33%*
